Screening data from PubChem BioAssay.
Sampled rows, rich in hits. Any-hit rate of the full collection: about 4.7%.
PfHsp90 yeast 2: growth inhibition of PfHsp90-expressing yeast, primary screen, antimalarial PfHsp90 inhibitor project, S. cerevisiae, BacTiter-Glo luminescence, single point, set 2. BacTiter-Glo ATP, 48 h; yeast lacking PDR1 and PDR3 efflux regulators. inhibition, % at 9.4 µM. actives 0.32% (n = 310,000);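 active = every replicate shows inhibition above about 80%, whatever the replicate mean, limit read from the data; inconclusive = mean inhibition reaches the set limit but some replicate falls short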
SKKanGAS inh: S. pyogenes SKKanGAS growth inhibitors in kanamycin, primary screen, streptokinase expression inhibitor project, SKKanGAS strain, BacTiter-Glo luminescence; 6 h; inhibition, % at 7.5 µM; actives 1.3% (n = 300,000); AID 1662, 2009;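 active = mean replicate score, as percent of positive control median, at least 50; inconclusive = mean below 50 but one replicate at or above 50; inactive = mean and every replicate below 50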;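 also: strain carries kanamycin resistance gene driven by streptokinase promoter and grows in 40 µg/ml kanamycin; loss of luminescence reflects streptokinase promoter inhibition or plain growth inhibition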
tim10-1 inh: growth inhibitors of tim10-1 mutant yeast, primary screen, luminescence, uHTS; actives 2.2% (n = 330,000); inhibition, % at 20 µM; S. cerevisiae tim10-1 ts strain growth, BacTiter-Glo, 24 h;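 active = inhibition of at least 40%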;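 also: mutant grown at 25 °C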
tim23-1 inh: growth inhibitors of tim23-1 mutant yeast, primary screen, luminescence, uHTS; S. cerevisiae tim23-1 growth, BacTiter-Glo luminescence, 24 h; inhibition, % at 20 µM; actives 1.3% (n = 330,000);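 active = growth inhibition of the mutant yeast at or above 50%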;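 also: temperature-sensitive mutant grown at 25 °C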
TIM10 inh: growth inhibitors of isogenic TIM10 control yeast, primary screen, counter-screen for tim10-1 yeast inhibitor project, luminescence, uHTS | S. cerevisiae TIM10 strain growth, BacTiter-Glo luminescence, 24 h | inhibition, % at 10 µM | actives 1.4% (n = 330,000);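 active = inhibition of 40% or more at the single tested concentration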;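 also: wild-type TIM10 isogenic control strain grown at permissive 25 °C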
Calb FLC: C. albicans growth inhibition with fluconazole, primary screen, CaCi-2 strain, Alamar Blue fluorescence. C. albicans CaCi-2 (fluconazole-resistant clinical isolate) + fluconazole, 48 h. growth inhibition, % (no concentration beside the values). actives 0.57% (n = 300,000). AID 1979, 2009;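 active = growth inhibition above about 58% in most replicates, limit read from the data, passing the limit was not always enough; inconclusive = exactly half the replicates above a set limit; inactive = most replicates below a set limit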;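 also: all wells also contain fluconazole at 8 µg/ml as a sub-toxic cotreatment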
tim10-1 confirm: growth inhibitors of tim10-1 mutant yeast, confirmation, single concentration, luminescence, S. cerevisiae | shares compounds with tim10-1 inh | inhibition, % at 20 µM | actives 56% (n = 7,400) | S. cerevisiae tim10-1 ts strain growth, BacTiter-Glo, 24 h;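 active = inhibition of yeast growth at or above a set limit in either of two repeat tests at 20 µM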;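 also: tim10-1 mutant grown at permissive 25 °C to find synthetic lethal compounds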
TIM10 conf: growth inhibitors of wild-type TIM10 yeast, confirmation, counter-screen for tim10-1 synthetic lethality project, single concentration, luminescence, S. cerevisiae; shares compounds with TIM10 inh; S. cerevisiae tim10 strain growth, BacTiter-Glo luminescence, 24 h; inhibition, % at 10 µM; actives 63% (n = 4,600); AID 463215, 2010;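 active = inhibition of yeast growth at or above a set limit in either of two replicates at 10 µM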; also: this counterscreen used the strain with wild-type TIM10
A number is an active result; n = inactive; u = inconclusive; x = no result given.

SMILES	PfHsp90 yeast 2	SKKanGAS inh	tim10-1 inh	tim23-1 inh	TIM10 inh	Calb FLC	tim10-1 confirm	TIM10 conf
CCOc1cc(/C=C2\N=C(C)OC2=O)cc(Cl)c1OCC(=O)OC	n	n	n	n	n	n	x	x
CCN(CC)CCN(Cc1cc2cccc(C)c2[nH]c1=O)C(=S)Nc1ccccc1	n	n	n	n	n	n	x	x
Cc1onc(-c2ccccc2Cl)c1C(=O)O/N=C(\N)c1ccc([N+](=O)[O-])o1	n	n	49	n	44	n	n	44
CCCCCCC1/C(=N\NC(=O)c2ccccc2)CCC1C(=O)OC (stereo not given)	n	n	n	n	n	n	x	x
O=C(N/N=C/c1ccccn1)c1cc([N+](=O)[O-])cc([N+](=O)[O-])c1	n	n	42	n	48	n	n	n
Cc1ccc(F)c([C@H]2[C@H]3C=CC[C@@H](C)[C@@H]3C(=O)N2Cc2ccccc2)c1	n	n	49.7	n	45.0	n	n	35.5
COc1ccc(/C(N)=N/OC(=O)C2CCCCC2)cc1OC	n	n	n	n	n	n	x	x
CN(Cc1ccco1)C(=O)c1ccc(CNS(=O)(=O)c2ccc3c(c2)C(C)(C)C(=O)N3C)cc1	n	n	n	n	n	n	x	x
Cc1ccc(NC(=S)NNC(=S)Nc2cccc(C(F)(F)F)c2)cc1	n	88	n	n	53	n	x	48
CN1CCN(c2ccccc2NC(=O)c2ccc(-c3ccc(Cl)cc3Cl)o2)CC1	n	n	56	n	46	n	55	48
CC(C1CC1)N(Cc1ccccc1)C(=S)Nc1cccc(C(F)(F)F)c1 (stereo not given)	n	n	49	n	53	n	48	n
O=S(Cc1ccc(Br)cc1)Cc1nnc(SCc2c(Cl)cccc2Cl)n1-c1ccccc1 (stereo not given)	n	n	n	n	41.0	u	x	n
Cc1cc(C)c(NC(=O)c2cn3c4c(c(N5CCN(C)CC5)c(F)cc4c2=O)OCC3C)c(C)c1 (stereo not given)	n	n	n	n	n	n	x	x
C#CCOC(=O)c1ccccc1C(=O)n1nnc2ccccc21	n	n	n	n	n	n	x	x
COC(=O)C1(Cc2cc(-c3ccc(Cl)cc3)no2)CCN(C(=O)OC(C)(C)C)CC1	n	n	54	n	44	n	45	40
O=C(NC(=S)NCCC1=CCCCC1)c1ccccc1Br	n	u	43	n	46	n	31	41
C/C(=N\OCc1ccc(C#N)cc1)c1ccccc1	n	n	n	n	n	u	x	x
CC(C)N1C(=O)C(Cc2nc3ccccc3c(=O)n2-c2ccccc2)c2ccccc21 (stereo not given)	n	n	n	n	n	n	x	x
CCSc1nc(N)c(C#N)c(-c2ccccc2Cl)c1C#N	x	n	n	n	n	n	x	x
CCCN1C(=O)/C(=C/c2ccncc2)SC1=S	n	n	45	n	53	n	n	n
COc1ccc(OCC(O)Cn2cnc(-c3ccc(Br)cc3)c2)cc1 (stereo not given)	n	n	n	n	52	n	x	n
O=c1c2ccccc2sn1-c1ccc(F)cc1	n	x	n	n	55.3	x	x	64.5
Cc1ccc(OCCNc2ccc(C(F)(F)F)cc2[N+](=O)[O-])cc1	n	n	n	n	n	n	x	x
COc1ccc(NC(=S)NCCC(c2ccccc2)c2ccccc2)c(OC)c1	n	n	n	n	45	n	x	31
N#CCCn1cc(C(=O)Nc2ccc([N+](=O)[O-])cc2)c(-c2cccs2)n1	n	n	n	n	n	n	x	x
SMILES	PfHsp90 yeast 2	SKKanGAS inh	tim10-1 inh	tim23-1 inh	TIM10 inh	Calb FLC	tim10-1 confirm	TIM10 conf
CC(C)CC1NC(=O)N(CC(=O)Nc2cc(F)ccc2F)C1=O (stereo not given)	n	x	n	n	n	x	x	x
Cc1noc(C)c1COc1ccc(C(=O)N2CCN(S(=O)(=O)c3cccc(F)c3)CC2)cc1	x	x	n	n	n	x	x	x
N#C/C(=C\c1ccc([N+](=O)[O-])o1)C(=O)Nc1ccc(F)cc1	106	n	55	n	79	n	47	96
CC(C)(C)C1CCc2[nH]c3ccccc3c(=O)c2C1 (stereo not given)	n	n	n	n	44	n	x	33
COc1ccc(CCNC(=S)NC(=O)c2cccc(Cl)c2)cc1OC	x	n	48.1	n	40.1	n	29.5	41.1
CCC(=O)N(Cc1cc2ccc(C)cc2[nH]c1=O)c1ccccc1OC	n	n	n	n	n	n	x	x
O=C(CCl)c1ccc2c(c1)CCN2C(=O)C1CCCCC1	x	n	62	n	76	n	36	65
CC(=O)N(Cc1ccc(F)cc1)C1=C(NCCc2ccccc2)C(=O)c2ccccc2C1=O	n	n	41	n	45	87	n	31
Cc1nc2ccccc2n1CCc1nc2c3ccccc3nc(=S)n2[nH]1	x	n	n	n	n	n	x	x
CCc1cccc(NS(=O)(=O)c2c(C)[nH]c(=O)[nH]c2=O)c1	n	n	n	n	n	n	x	x
O=C(c1ccc([N+](=O)[O-])s1)N1CCCc2ccccc21	n	n	54.0	n	40.2	n	48.6	50.6
COc1ccc(/C(C)=N/NC(=O)CNC(=O)/C=C\c2ccccc2OC)c(OC)c1	n	n	n	n	n	n	x	x
C[n+]1c2n(c3ccccc31)N=C(c1ccc(Br)cc1)CS2	x	n	44	n	43	n	44	32
C=CCn1c(CCc2cc(C(C)(C)C)c(O)c(C(C)(C)C)c2)n[nH]c1=S	n	n	50	n	42	n	n	40
Oc1ccccc1Cn1c(-c2ccccc2O)nc2ccccc21	n	n	n	n	52.4	n	x	n
Cc1cc(/C=N\NC(=O)CC(=O)NC2CCCCC2)c(C)n1-c1cccc(Cl)c1Cl	n	n	n	n	n	n	x	x
CCOc1ccc2c(c1)c1nnc(SCC3CCCO3)nc1n2C (stereo not given)	x	n	46	n	44	n	30	47
CCC1CSC(Nc2ccc(C(=O)/C=C/c3cccc(C)c3)cc2)=N1 (stereo not given)	n	n	57	n	62	n	44	62
COc1cc(Cl)ccc1OCc1cc(C(=O)N2CCN(c3ccccn3)CC2)no1	n	n	n	n	55.2	n	x	68.2
Cc1cc(O)c(C(C[N+](=O)[O-])c2ccc(Cl)cc2)c(=O)o1 (stereo not given)	n	n	n	n	n	n	x	x
